Results reported in the supplement of paper PMC10849652.
Targets with a hit are over-represented here; the source holds about 7,900 in all. About 0.6% of all pairs of compound and target were hits.

Legend:
Test in all cases: log2 fold change, soluble protein after heating vs DMSO (PISA); higher = thermal stabilisation; K562 cells, 10 uM, 30 min; active = over 0.2 and 3.5 SD of the protein, either way, in both replicates (recomputed)
[1] = compound: Cc1cccc(CC(=O)N2CCc3c2ccc(-c2cn(C)c4ncnc(N)c24)c3F)n1
Procedure, shortened: (§1)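 Aliquots of K562 cells (2×10^6 cells/mL) treated with 10 μM compound for 30 min were heated for 3 min over 48°C-58°C. After pooling and extraction in PBS with 0.5% NP-40 at 4°C, soluble protein from a 21,000xg, 90 min spin was quantified by TMTpro 16plex LC-MS/MS with channel sums equalised. Thermal stability is expressed against control samples, from duplicates, as a log2 fold change.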

dasatinib = compound: Cc1nc(Nc2ncc(C(=O)Nc3c(C)cccc3Cl)s2)cc(N2CCN(CCO)CC2)n1 [dasatinib]
Procedure, shortened: as §1

[2] = compound: Cn1cc(-c2ccc3c(c2)CCN3C(=O)Cc2cccc(C(F)(F)F)c2)c2c(N)ncnc21
Procedure, shortened: as §1

[3] = compound: Cn1cc(-c2ccc3nnc(C(F)(F)c4ccc5ncccc5c4)n3n2)cn1
Procedure, shortened: as §1

tipifarnib = compound: Cn1cncc1[C@@](N)(c1ccc(Cl)cc1)c1ccc2c(c1)c(-c1cccc(Cl)c1)cc(=O)n2C [tipifarnib]
Procedure, shortened: as §1

[4] = compound: NC(=O)Nc1cc(-c2cccc(F)c2)sc1C(=O)N[C@H]1CCCNC1
Procedure, shortened: as §1

[5] = compound: NC(=O)c1cnc(N[C@@H]2CCCC[C@@H]2N)nc1Nc1cccc(-n2nccn2)c1
Procedure, shortened: as §1

[6] = compound: NCC(=O)Nc1ccc(-n2nc(C(F)(F)F)cc2-c2ccc3c(ccc4ccccc43)c2)cc1
Procedure, shortened: as §1

entinostat = compound: Nc1ccccc1NC(=O)c1ccc(CNC(=O)OCc2cccnc2)cc1 [entinostat]
Procedure, shortened: as §1

vorinostat = compound: O=C(CCCCCCC(=O)Nc1ccccc1)NO [vorinostat]
Procedure, shortened: as §1

citarinostat = compound: O=C(CCCCCCNC(=O)c1cnc(N(c2ccccc2)c2ccccc2Cl)nc1)NO [citarinostat]
Procedure, shortened: as §1

[7] = compound: O=C1NC(=O)C(c2cnc3ccccn23)=C1c1cn2c3c(cc(F)cc13)CN(C(=O)N1CCCCC1)CC2
Procedure, shortened: as §1

[8] = compound: c1cc(OCCN2CCCCC2)cc(-c2n[nH]c3ccc(-c4nnc[nH]4)cc23)c1
Procedure, shortened: as §1

bafetinib = compound: Cc1ccc(NC(=O)c2ccc(CN3CC[C@H](N(C)C)C3)c(C(F)(F)F)c2)cc1Nc1nccc(-c2cncnc2)n1 [bafetinib]
Procedure, shortened: as §1

nilotinib = compound: Cc1cn(-c2cc(NC(=O)c3ccc(C)c(Nc4nccc(-c5cccnc5)n4)c3)cc(C(F)(F)F)c2)cn1 [nilotinib]
Procedure, shortened: as §1

[9] = compound: Cc1nc(Nc2n[nH]c3c2CN(C(=O)N[C@H](CN(C)C)c2ccccc2)C3(C)C)c2sccc2n1
Procedure, shortened: as §1

[10] = compound: Cc1ncc(-c2ccnc(Nc3ccc(S(C)(=O)=O)cc3)n2)n1C(C)C
Procedure, shortened: as §1

mubritinib = compound: FC(F)(F)c1ccc(/C=C/c2nc(COc3ccc(CCCCn4ccnn4)cc3)co2)cc1 [mubritinib]
Procedure, shortened: as §1

[11] = compound: NC1(c2ccc(-c3nc4ccn5c(=O)[nH]nc5c4cc3-c3ccccc3)cc2)CCC1
Procedure, shortened: as §1

silmitasertib = compound: O=C(O)c1ccc2c(c1)nc(Nc1cccc(Cl)c1)c1ccncc12 [silmitasertib]
Procedure, shortened: as §1

Measured: log2 fold change

C19orf54 (UniProt Q5BKX5)
Sequence of UniProt Q5BKX5 (Q5BKX5 whole entry, looked up): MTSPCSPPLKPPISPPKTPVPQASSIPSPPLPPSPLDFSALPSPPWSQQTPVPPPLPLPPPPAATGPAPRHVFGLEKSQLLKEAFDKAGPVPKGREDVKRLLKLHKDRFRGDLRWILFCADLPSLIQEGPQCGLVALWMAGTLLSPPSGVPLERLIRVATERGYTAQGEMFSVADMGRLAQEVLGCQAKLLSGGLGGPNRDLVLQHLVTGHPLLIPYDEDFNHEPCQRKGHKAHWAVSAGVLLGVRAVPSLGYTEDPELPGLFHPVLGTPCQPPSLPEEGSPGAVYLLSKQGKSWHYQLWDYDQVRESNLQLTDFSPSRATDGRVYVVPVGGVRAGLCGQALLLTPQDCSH
inactive: [1] 0.007 | dasatinib -0.175 | [2] 0.03 | [3] 0.14 | tipifarnib 0.013 | [4] 0.098 | [5] 0.004 | [6] 0.086 | entinostat -0.111 | vorinostat -0.064 | citarinostat -0.09 | [7] -0.05 | [8] -0.121

CD84 (UniProt Q9UIB8)
Sequence of UniProt Q9UIB8 (Q9UIB8 whole entry, looked up): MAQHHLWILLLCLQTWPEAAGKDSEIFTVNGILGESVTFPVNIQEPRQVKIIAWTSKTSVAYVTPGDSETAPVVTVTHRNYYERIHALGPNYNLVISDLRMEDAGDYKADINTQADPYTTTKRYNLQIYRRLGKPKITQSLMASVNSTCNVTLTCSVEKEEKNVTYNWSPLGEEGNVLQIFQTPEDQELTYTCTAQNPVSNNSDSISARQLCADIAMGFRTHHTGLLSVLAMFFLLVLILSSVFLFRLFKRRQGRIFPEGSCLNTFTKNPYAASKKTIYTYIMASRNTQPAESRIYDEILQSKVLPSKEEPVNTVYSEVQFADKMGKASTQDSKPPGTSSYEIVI
inactive: dasatinib 0.169 | [2] -0.117 | [4] -0.182 | [5] -0.036 | entinostat 0.234 | [7] 0.084

CDK2AP2 (UniProt O75956)
Sequence of UniProt O75956 (O75956 whole entry, looked up): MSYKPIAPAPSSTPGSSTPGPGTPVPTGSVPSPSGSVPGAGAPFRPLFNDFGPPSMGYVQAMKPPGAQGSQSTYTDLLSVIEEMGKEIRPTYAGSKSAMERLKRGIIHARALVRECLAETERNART
inactive: bafetinib 0 | nilotinib 0.04 | [9] 0.028 | [10] -0.063 | [2] -0.022 | [3] -0.039 | mubritinib 0.028 | [5] -0.05 | [11] 0.14 | citarinostat 0.009 | silmitasertib -0.094 | [7] -0.062 | [8] -0.1

CD68 (UniProt P34810)
Sequence of UniProt P34810 (P34810 whole entry, looked up): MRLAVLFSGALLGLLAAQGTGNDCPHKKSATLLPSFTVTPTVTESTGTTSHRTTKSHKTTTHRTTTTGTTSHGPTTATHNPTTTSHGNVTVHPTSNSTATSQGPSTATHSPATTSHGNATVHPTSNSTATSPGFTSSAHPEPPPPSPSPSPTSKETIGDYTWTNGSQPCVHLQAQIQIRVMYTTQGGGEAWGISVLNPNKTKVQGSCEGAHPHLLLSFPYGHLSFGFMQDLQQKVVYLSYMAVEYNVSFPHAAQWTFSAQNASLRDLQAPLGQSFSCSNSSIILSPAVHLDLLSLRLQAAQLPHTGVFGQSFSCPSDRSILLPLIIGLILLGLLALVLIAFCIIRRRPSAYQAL
inactive: bafetinib -0.091 | mubritinib -0.003 | [4] 0.039 | [11] -0.106 | entinostat -0.33 | silmitasertib 0.07

CCDC187, A0A1W2PQX5
inactive: [1] -0.106 | nilotinib 0.318 | [9] 0.027 | [10] 0.104 | [3] -0.056 | [5] -0.147 | vorinostat -0.042 | [7] -0.048

C5orf30 (UniProt Q96GV9)
Sequence of UniProt Q96GV9 (Q96GV9 whole entry, looked up): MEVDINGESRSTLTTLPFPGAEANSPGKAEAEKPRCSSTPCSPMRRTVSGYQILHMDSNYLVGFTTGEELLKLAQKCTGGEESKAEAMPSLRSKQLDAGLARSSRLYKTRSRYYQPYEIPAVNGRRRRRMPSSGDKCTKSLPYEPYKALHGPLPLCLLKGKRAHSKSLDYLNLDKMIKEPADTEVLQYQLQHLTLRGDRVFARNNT
inactive: tipifarnib 0.152 | [5] -0.191 | [7] -0.051

COMMD3-BMI1 (UniProt R4GMX3)
inactive: [1] -0.032 | nilotinib -0.109 | [9] -0.02 | [10] 0.046 | [2] 0.141 | tipifarnib 0.435 | [4] 0.003 | [5] 0.076 | entinostat -0.062 | vorinostat 0.109 | [7] -0.012

CAD (UniProt H7BZB3)
inactive: [5] 0.124

CPNE5 (UniProt Q9HCH3)
inactive: [2] -0.077

CCNL1 (UniProt Q9UK58)
Sequence of UniProt Q9UK58 (Q9UK58 whole entry, looked up): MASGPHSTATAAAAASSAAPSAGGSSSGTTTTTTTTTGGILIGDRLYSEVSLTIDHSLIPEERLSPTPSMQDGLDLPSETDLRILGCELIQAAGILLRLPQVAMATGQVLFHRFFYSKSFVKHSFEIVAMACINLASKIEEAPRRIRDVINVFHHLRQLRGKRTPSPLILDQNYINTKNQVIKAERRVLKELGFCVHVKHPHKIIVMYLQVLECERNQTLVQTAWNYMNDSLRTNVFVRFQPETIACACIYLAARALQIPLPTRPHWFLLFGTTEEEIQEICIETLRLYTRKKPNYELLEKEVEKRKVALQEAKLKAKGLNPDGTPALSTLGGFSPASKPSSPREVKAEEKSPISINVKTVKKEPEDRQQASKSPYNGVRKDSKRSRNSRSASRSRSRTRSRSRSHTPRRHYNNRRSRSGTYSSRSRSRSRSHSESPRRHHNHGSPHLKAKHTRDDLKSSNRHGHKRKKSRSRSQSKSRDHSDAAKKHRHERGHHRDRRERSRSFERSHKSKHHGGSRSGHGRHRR
inactive: mubritinib 0.122 | [11] -0.224 | silmitasertib -0.173

COG2 (UniProt Q14746)
Sequence of UniProt Q14746 (Q14746 whole entry, looked up): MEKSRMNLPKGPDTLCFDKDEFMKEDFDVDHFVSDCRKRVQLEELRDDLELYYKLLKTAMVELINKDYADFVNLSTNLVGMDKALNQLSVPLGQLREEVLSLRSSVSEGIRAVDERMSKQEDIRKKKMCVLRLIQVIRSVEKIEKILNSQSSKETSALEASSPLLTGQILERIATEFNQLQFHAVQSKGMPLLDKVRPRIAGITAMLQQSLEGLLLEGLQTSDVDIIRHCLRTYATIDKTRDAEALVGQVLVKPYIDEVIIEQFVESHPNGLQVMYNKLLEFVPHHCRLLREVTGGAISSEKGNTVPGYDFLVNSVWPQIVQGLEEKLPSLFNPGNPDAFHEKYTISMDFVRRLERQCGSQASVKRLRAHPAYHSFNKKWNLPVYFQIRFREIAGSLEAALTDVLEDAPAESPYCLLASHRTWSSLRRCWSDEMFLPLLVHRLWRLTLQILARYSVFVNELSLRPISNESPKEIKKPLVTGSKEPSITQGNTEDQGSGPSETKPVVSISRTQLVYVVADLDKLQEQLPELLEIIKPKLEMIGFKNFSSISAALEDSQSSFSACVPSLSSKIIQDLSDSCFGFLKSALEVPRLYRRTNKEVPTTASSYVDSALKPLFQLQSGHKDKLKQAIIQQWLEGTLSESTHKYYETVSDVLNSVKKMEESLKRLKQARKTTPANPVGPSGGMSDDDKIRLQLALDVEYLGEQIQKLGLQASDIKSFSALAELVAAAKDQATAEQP
inactive: nilotinib -0.169 | [9] -0.006 | dasatinib -0.051 | [10] 0.133 | [2] -0.074 | [3] 0.245 | mubritinib -0.035 | [4] -0.07 | [5] -0.513 | [11] -0.487 | entinostat 0.138 | citarinostat 0.101 | silmitasertib 0.248 | [7] -0.031 | [8] 0.34

CLCN5 isoform 2 (UniProt P51795)
inactive: [1] 0.048 | nilotinib -0.176 | [9] 0.014 | dasatinib -0.177 | [10] -0.063 | [2] 0.041 | [3] -0.061 | [6] 0.004 | vorinostat 0.062 | citarinostat 0.045 | [8] -0.114

CREB3L2 (UniProt Q70SY1)
Sequence of UniProt Q70SY1 (Q70SY1 whole entry, looked up): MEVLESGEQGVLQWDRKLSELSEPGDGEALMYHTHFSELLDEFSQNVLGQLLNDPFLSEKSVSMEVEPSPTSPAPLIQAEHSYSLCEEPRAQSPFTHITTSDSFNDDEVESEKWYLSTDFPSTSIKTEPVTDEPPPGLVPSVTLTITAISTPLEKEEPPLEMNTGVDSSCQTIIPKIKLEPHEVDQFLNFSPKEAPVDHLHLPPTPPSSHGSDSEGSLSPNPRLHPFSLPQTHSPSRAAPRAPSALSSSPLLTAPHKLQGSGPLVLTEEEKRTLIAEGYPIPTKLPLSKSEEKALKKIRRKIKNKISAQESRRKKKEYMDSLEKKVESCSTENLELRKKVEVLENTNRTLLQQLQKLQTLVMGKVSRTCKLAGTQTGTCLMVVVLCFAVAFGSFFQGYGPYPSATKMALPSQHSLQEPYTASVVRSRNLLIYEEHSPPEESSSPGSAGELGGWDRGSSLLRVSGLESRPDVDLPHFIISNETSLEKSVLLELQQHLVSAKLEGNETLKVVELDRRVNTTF
inactive: bafetinib 0.01 | nilotinib 0.091 | [9] -0.009 | [10] -0.119 | [2] 0.039 | [3] -0.024 | mubritinib 0.13 | [5] -0.102 | [11] -0.074 | [6] 0.035 | silmitasertib 0.023 | [7] -0.076

CEP128 (UniProt Q6ZU80)
Sequence of UniProt Q6ZU80 (Q6ZU80 whole entry, looked up): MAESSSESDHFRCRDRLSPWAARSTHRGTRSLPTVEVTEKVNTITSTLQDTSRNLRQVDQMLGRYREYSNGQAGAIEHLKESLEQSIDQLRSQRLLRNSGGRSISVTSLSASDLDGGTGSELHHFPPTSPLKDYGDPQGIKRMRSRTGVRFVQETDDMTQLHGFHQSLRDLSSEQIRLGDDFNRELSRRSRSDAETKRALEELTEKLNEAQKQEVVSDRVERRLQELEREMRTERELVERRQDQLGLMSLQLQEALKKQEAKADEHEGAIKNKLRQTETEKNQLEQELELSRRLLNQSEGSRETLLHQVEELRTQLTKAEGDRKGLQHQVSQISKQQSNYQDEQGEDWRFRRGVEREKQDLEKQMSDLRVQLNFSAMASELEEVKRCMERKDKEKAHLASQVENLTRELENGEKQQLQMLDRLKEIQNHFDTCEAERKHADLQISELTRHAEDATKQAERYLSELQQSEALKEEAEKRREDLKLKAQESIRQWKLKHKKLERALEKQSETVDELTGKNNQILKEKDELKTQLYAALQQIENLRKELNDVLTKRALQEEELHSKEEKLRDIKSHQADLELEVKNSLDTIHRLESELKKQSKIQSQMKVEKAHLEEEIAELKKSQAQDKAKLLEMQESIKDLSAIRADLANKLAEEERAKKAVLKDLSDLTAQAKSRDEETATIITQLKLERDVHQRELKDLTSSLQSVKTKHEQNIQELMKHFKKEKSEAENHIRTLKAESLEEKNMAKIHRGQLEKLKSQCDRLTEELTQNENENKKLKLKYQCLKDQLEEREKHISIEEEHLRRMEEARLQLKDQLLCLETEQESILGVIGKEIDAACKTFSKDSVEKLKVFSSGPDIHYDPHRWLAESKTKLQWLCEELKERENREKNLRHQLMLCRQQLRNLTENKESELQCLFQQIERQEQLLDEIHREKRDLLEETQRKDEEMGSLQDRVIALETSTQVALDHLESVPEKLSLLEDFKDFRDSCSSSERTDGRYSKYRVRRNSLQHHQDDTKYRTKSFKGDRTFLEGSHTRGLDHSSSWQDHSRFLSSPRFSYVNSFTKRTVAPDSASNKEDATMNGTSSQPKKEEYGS
inactive: bafetinib -0.186 | dasatinib 0.046 | [2] -0.026 | tipifarnib -0.016 | mubritinib 0.143 | [4] -0.182 | [5] -0.029 | [11] 0.095 | [6] -0.234 | entinostat -0.112 | citarinostat -0.087 | silmitasertib -0.191 | [8] -0.068

C6orf120 (UniProt Q7Z4R8)
Sequence of UniProt Q7Z4R8 (Q7Z4R8 whole entry, looked up): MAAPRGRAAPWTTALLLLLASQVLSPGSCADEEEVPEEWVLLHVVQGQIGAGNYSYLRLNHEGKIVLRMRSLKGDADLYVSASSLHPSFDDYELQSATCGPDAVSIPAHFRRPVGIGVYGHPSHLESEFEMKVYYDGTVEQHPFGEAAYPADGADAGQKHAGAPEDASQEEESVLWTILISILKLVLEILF
inactive: bafetinib -0.145 | nilotinib -0.045 | [9] 0.044 | dasatinib 0.029 | [10] -0.048 | [3] -0.032 | tipifarnib 0.026 | [4] 0.068 | [6] -0.018 | entinostat 0.083 | citarinostat 0.031 | [8] -0.141

CLASP2 (UniProt O75122)
inactive: bafetinib -0.098 | nilotinib 0.014 | [9] -0.278 | [10] -0.231 | [2] -0.155 | [3] -0.344 | tipifarnib 0.045 | mubritinib 0.027 | [5] -0.049 | [11] 0.046 | citarinostat 0.143 | silmitasertib 0.083 | [8] 0.08
